According to PubChem BioAssay AID1159580 (chemical genetic matrix, 2015):
Several values for one entry are separate records, joined by “and”; a condition that tells them apart may be missing. Equal entries are not always repeated. Hit rate of the full screen: of about 5,500 compounds, about 2,000 (36%) were called active. About 18% were inconclusive and are not listed. Cut-off read from the data, not from the text of the source: active = normalized growth mostly below about 0.91 (no sharp cut-off); inconclusive = no clear call, values can overlap the other calls; inactive = mostly above about 0.92. The list shows a part of the results.

Assay: chemical genetic growth profiling, strain panel (AID 1159580);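 note: tested at 20 µM; growth read once vehicle control cultures reached saturation at 30 °C; 1 = growth at the plate median or of vehicle wells; lower values mean less growth of the strain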
Conditions: growth OD

Measured: normalized growth

Cc1cc(C(C)(C)C)c(O)c(C)c1CC1=NCCN1
inactive: S. cerevisiae deletion strains, locus YJR066W, strain TOR1, stronger effect = lower value 0.928 | S. cerevisiae deletion strains, locus YJR075W, strain HOC1, stronger effect = lower value 0.995 | S. cerevisiae deletion strains, locus YKL009W, strain mrt4, stronger effect = lower value 1.01 | S. cerevisiae deletion strains, locus YKL068W, stronger effect = lower value 1 | S. cerevisiae deletion strains, locus YKL085W, strain MDH1 (second series), stronger effect = lower value 1 | S. cerevisiae deletion strains, locus YKL085W, strain MDH1, stronger effect = lower value 1 | S. cerevisiae deletion strains, locus YKL160W, strain elf1, stronger effect = lower value 1.02 | S. cerevisiae deletion strains, locus YKL190W, strain CNB1, stronger effect = lower value 0.991 | S. cerevisiae deletion strains, locus YKR001C, strain vps1, stronger effect = lower value 1.02 | S. cerevisiae deletion strains, locus YKR026C, strain gcn3, stronger effect = lower value 1.01 | S. cerevisiae deletion strains, locus YKR091W, strain srl3, stronger effect = lower value 0.996 | S. cerevisiae deletion strains, locus YLL001W, strain dnm1, stronger effect = lower value 1.01 | S. cerevisiae deletion strains, locus YLL026W, stronger effect = lower value 1.02 | S. cerevisiae deletion strains, locus YLL041C, strain sdh2, stronger effect = lower value 1.01 | S. cerevisiae deletion strains, locus YLR027C, strain aat2, stronger effect = lower value 1 | S. cerevisiae deletion strains, locus YLR039C, strain RIC1, stronger effect = lower value 1.01 | S. cerevisiae deletion strains, locus YLR058C, strain SHM2, stronger effect = lower value 0.991 | S. cerevisiae deletion strains, locus YLR102C, strain apc9, stronger effect = lower value 1 | S. cerevisiae deletion strains, locus YLR113W, strain HOG1, stronger effect = lower value 0.997 | S. cerevisiae deletion strains, locus YLR221C, strain rsa3, stronger effect = lower value 1.01 | S. cerevisiae deletion strains, locus YLR258W, strain gsy2, stronger effect = lower value 1 | S. cerevisiae deletion strains, locus YLR262C, strain YPT6 (second series), stronger effect = lower value 1.02 | S. cerevisiae deletion strains, locus YLR262C, strain YPT6, stronger effect = lower value 0.974 | S. cerevisiae deletion strains, locus YLR268W, strain sec22, stronger effect = lower value 1.01 | S. cerevisiae deletion strains, locus YLR320W, strain mms22, stronger effect = lower value 1.02 | S. cerevisiae deletion strains, locus YLR330W, strain CHS5, stronger effect = lower value 0.999 | S. cerevisiae deletion strains, locus YLR342W, strain FKS1 (second series), stronger effect = lower value 0.984 | S. cerevisiae deletion strains, locus YLR342W, strain FKS1, stronger effect = lower value 1 | S. cerevisiae deletion strains, locus YLR357W, strain rsc2, stronger effect = lower value 1.02 | S. cerevisiae deletion strains, locus YLR370C, strain arc18, stronger effect = lower value 1.01 | S. cerevisiae deletion strains, locus YLR371W, strain rom2, stronger effect = lower value 1.01 | S. cerevisiae deletion strains, locus YLR384C, strain iki3, stronger effect = lower value 1.02 | S. cerevisiae deletion strains, locus YLR418C, strain cdc73, stronger effect = lower value 1.02 | S. cerevisiae deletion strains, locus YML016C, strain PPZ1, stronger effect = lower value 0.998 | S. cerevisiae deletion strains, locus YML032C, strain rad52, stronger effect = lower value 0.999 | S. cerevisiae deletion strains, locus YML120C, strain ndi1, stronger effect = lower value 1.01 | S. cerevisiae deletion strains, locus YML124C, strain tub3, stronger effect = lower value 1.02 | S. cerevisiae deletion strains, locus YMR058W, strain fet3, stronger effect = lower value 1.01 | S. cerevisiae deletion strains, locus YMR078C, strain ctf18, stronger effect = lower value 1.02 | S. cerevisiae deletion strains, locus YMR125W, strain sto1, stronger effect = lower value 1 | S. cerevisiae deletion strains, locus YMR129W, stronger effect = lower value 1 | S. cerevisiae deletion strains, locus YMR205C, strain PFK2, stronger effect = lower value 1.04 | S. cerevisiae deletion strains, locus YMR223W, strain ubp8, stronger effect = lower value 1 | S. cerevisiae deletion strains, locus YMR231W, strain pep5, stronger effect = lower value 1.01 | S. cerevisiae deletion strains, locus YMR263W, strain SAP30, stronger effect = lower value 1 | S. cerevisiae deletion strains, locus YMR307W, strain GAS1, stronger effect = lower value 0.985 and 0.998 | S. cerevisiae deletion strains, locus YNL067W, strain RPL9B, stronger effect = lower value 0.988 | S. cerevisiae deletion strains, locus YNL071W, strain lat1, stronger effect = lower value 1 | S. cerevisiae deletion strains, locus YNL128W, strain TEP1, stronger effect = lower value 0.998 and 1.04 | S. cerevisiae deletion strains, locus YNL153C, strain GIM3, stronger effect = lower value 0.996 and 1.01 | S. cerevisiae deletion strains, locus YNL175C, strain NOP13, stronger effect = lower value 1 | S. cerevisiae deletion strains, locus YNL183C, strain NPR1, stronger effect = lower value 0.936 | S. cerevisiae deletion strains, locus YNL197C, strain WHI3, stronger effect = lower value 1.01 | S. cerevisiae deletion strains, locus YNL209W, strain ssb2, stronger effect = lower value 1 | S. cerevisiae deletion strains, locus YNL224C, strain SQS1, stronger effect = lower value 1.02 | S. cerevisiae deletion strains, locus YNL233W, strain BNI4, stronger effect = lower value 1 | S. cerevisiae deletion strains, locus YNL248C, strain rpa49, stronger effect = lower value 0.997 | S. cerevisiae deletion strains, locus YNL250W, strain rad50, stronger effect = lower value 1.01 | S. cerevisiae deletion strains, locus YNL271C, strain bni1, stronger effect = lower value 1.02 | S. cerevisiae deletion strains, locus YNL298W, strain CLA4, stronger effect = lower value 0.982 | S. cerevisiae deletion strains, locus YNL307C, strain MCK1, stronger effect = lower value 1.01 | S. cerevisiae deletion strains, locus YNL322C, strain KRE1 (second series), stronger effect = lower value 1.03 | S. cerevisiae deletion strains, locus YNL322C, strain KRE1, stronger effect = lower value 0.998 | S. cerevisiae deletion strains, locus YNR049C, strain mso1, stronger effect = lower value 1.01 | S. cerevisiae deletion strains, locus YNR052C, strain pop2, stronger effect = lower value 1.02 | S. cerevisiae deletion strains, locus YOL006C, strain TOP1, stronger effect = lower value 1.01 | S. cerevisiae deletion strains, locus YOL012C, strain htz1 1.23 | S. cerevisiae deletion strains, locus YOL147C, strain pex11, stronger effect = lower value 1.01 | S. cerevisiae deletion strains, locus YOR001W, strain rrp6, stronger effect = lower value 0.97 | S. cerevisiae deletion strains, locus YOR061W, strain CKA2, stronger effect = lower value 1 | S. cerevisiae deletion strains, locus YOR069W, strain VPS5, stronger effect = lower value 0.997 | S. cerevisiae deletion strains, locus YOR070C, strain gyp1, stronger effect = lower value 1.01 | S. cerevisiae deletion strains, locus YOR080W, strain dia2, stronger effect = lower value 1 | S. cerevisiae deletion strains, locus YOR083W, strain WHI5 (second series), stronger effect = lower value 1.02 | S. cerevisiae deletion strains, locus YOR083W, strain WHI5, stronger effect = lower value 1.03 | S. cerevisiae deletion strains, locus YOR106W, strain vam3, stronger effect = lower value 1.02 | S. cerevisiae deletion strains, locus YOR136W, strain idh2, stronger effect = lower value 1 | S. cerevisiae deletion strains, locus YOR144C, strain elg1, stronger effect = lower value 1 | S. cerevisiae deletion strains, locus YOR184W, strain ser1, stronger effect = lower value 1.01 | S. cerevisiae deletion strains, locus YOR231W, strain MKK1, stronger effect = lower value 1.01 | S. cerevisiae deletion strains, locus YOR265W, strain rbl2, stronger effect = lower value 1 | S. cerevisiae deletion strains, locus YOR270C, strain vph1, stronger effect = lower value 1.01 | S. cerevisiae deletion strains, locus YOR290C, strain snf2, stronger effect = lower value 1.03 | S. cerevisiae deletion strains, locus YOR316C, strain cot1, stronger effect = lower value 1 | S. cerevisiae deletion strains, locus YPL051W, strain arl3, stronger effect = lower value 1.02 | S. cerevisiae deletion strains, locus YPL055C, strain LGE1, stronger effect = lower value 0.983 | S. cerevisiae deletion strains, locus YPL078C, strain atp4, stronger effect = lower value 1.01 | S. cerevisiae deletion strains, locus YPL106C, strain sse1, stronger effect = lower value 1.04 | S. cerevisiae deletion strains, locus YPL240C, strain hsp82, stronger effect = lower value 0.994 | S. cerevisiae deletion strains, locus YPL256C, strain CLN2, stronger effect = lower value 0.961 | S. cerevisiae deletion strains, locus YPR119W, strain clb2, stronger effect = lower value 1 | S. cerevisiae deletion strains, locus YPR141C, strain kar3, stronger effect = lower value 1.01 | S. cerevisiae deletion strains, locus YPR163C, strain tif3, stronger effect = lower value 1.02 | S. cerevisiae deletion strains, locus YPR167C, strain met16, stronger effect = lower value 1.01 | S. cerevisiae deletion strains, strain wtn01, stronger effect = lower value 1.01 | S. cerevisiae strains, strain wild type, stronger effect = lower value 0.984
